# IDE exosite inh: insulin-degrading enzyme (human) exo-site inhibition. purified IDE, FL-6b probe fluorescence polarization; active compounds read low. 17,000 compounds, 6.3% hits. z-score at 20 µM. P14735. AID 1259349;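 active = z-score of -3 or lower, meaning strong loss of probe binding signal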;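 also: His-tagged human IDE residues 42-1019 made in E. coli with 30 nM FL-6b probe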
# Active calls of the source: *; ! = not active in a repeat. Many of the other results were omitted from the sample, so hits are more common in it than they were.
SMILES,IDE exosite inh
O=C(C1CCOCC1)N1CC(=O)N2[C@@H](CO)[C@H](c3ccc(C#CC4CCCCC4)cc3)[C@@H]2C1,1.1
COCC(=O)N1CCCCN2[C@H](CO)[C@H](c3ccc(-c4cccc(C)c4)cc3)[C@H]2C1,-4.7*
COc1ccc(-c2ccc([C@@H]3[C@@H](CO)N(C(=O)C4CCCC4)[C@H]3C#N)cc2)cc1,1.3
O=C(Cc1ccccn1)N1CC[C@@H]2[C@H](CO)Nc3ccc(-c4cccc(F)c4)cc3[C@@H]21,1.8
CN(C[C@H]1N[C@@H](CO)[C@@H]1c1ccc(C2=CCCC2)cc1)C(=O)c1ccccn1,4.6
N#C[C@@H]1N[C@H](CO)[C@H]1c1ccc(-c2ccccc2F)cc1,2.8
COc1ccc(C[C@@H]2CCn3cc(nn3)COC[C@H](C)NC2=O)cc1,0.91
Cc1ccc(-c2ccc([C@@H]3[C@@H](CO)N4C(=O)CN(C(=O)c5cccnc5)C[C@H]34)cc2)cc1,-0.43
CN(C)C(=O)c1cccc(-c2ccc3c(c2)[C@H]2[C@H](CCN2Cc2nccs2)[C@H](CO)N3)c1,-0.13
CC(C)C#Cc1ccc([C@@H]2[C@H](CO)N3C(=O)CN(C(=O)Cc4cccnc4)C[C@@H]23)cc1,4.9
COc1ccc(S(=O)(=O)N2CCCCN3[C@H](C2)[C@H](c2ccc(C#CC4CC4)cc2)[C@@H]3CO)cc1,1.6
COCC(=O)N1CCCCN2[C@H](C1)[C@@H](c1ccc(C#Cc3ccccc3)cc1)[C@@H]2CO,-5.9*
Cc1noc(C)c1NC(=O)N(C)C[C@@H]1Oc2ccc(NC(=O)CCCN(C)C)cc2C(=O)N([C@H](C)CO)C[C@H]1C,-1.1
COc1ccccc1-c1ccc(C2[C@@H]3CN(Cc4cccc(F)c4)C[C@H]2N3)cc1 (stereo not given in full),-3.2*
O=C(CN1CCOCC1)N1CCCCN2[C@@H](CO)[C@@H](c3ccc(C#Cc4ccccc4F)cc3)[C@@H]2C1,-4.6*
CO[C@@H]1CN(C)C(=O)c2cc(NC(=O)Nc3ccccc3Cl)ccc2OC[C@@H](C)N(S(=O)(=O)CC(F)(F)F)C[C@H]1C,0.49
OC[C@@H]1[C@H](c2ccc(C3=CCCC3)cc2)[C@H]2CN(Cc3cncnc3)CCCCN12,0.59
O=C(c1cccc(F)c1)N1CCCCN2[C@H](CO)[C@H](c3ccc(-c4cccnc4)cc3)[C@H]2C1,1.1
OC[C@H]1[C@@H](c2ccc(-c3cccc(F)c3)cc2)[C@@H]2CN(Cc3cncnc3)CCCCN12,0.014
CC(C)C#Cc1ccc([C@@H]2[C@H](CO)N3C(=O)CN(C(=O)NC4CCCC4)C[C@@H]23)cc1,-1.4
O=C(Cc1ccccn1)N1CC(=O)N2[C@H](CO)[C@H](c3ccc(C#CC4CC4)cc3)[C@H]2C1,2.2
O=S(=O)(Cc1ccccc1)N1CCCCN2[C@@H](CO)[C@H](c3ccc(C#Cc4ccccc4)cc3)[C@@H]2C1,2.5
O=C(c1cccc(F)c1)N1CC2(C1)[C@H](c1ccccc1)[C@@H](CO)N2C(=O)C1CCCCC1,-1.7
COc1ccc(-c2ccc([C@@H]3[C@@H](CO)N4C(=O)CN(C(=O)C5CCCC5)C[C@H]34)cc2)cc1,0.57
CCC(=O)N1CC(=O)N2[C@H](CO)[C@H](c3ccc(-c4ccccc4C)cc3)[C@@H]2C1,-8*
SMILES,IDE exosite inh
O=C(Nc1ccccc1)N1CC(=O)N2[C@H](CO)[C@H](c3ccc(-c4ccc(F)cc4)cc3)[C@@H]2C1,2.5
CCCNC(=O)N1CC(=O)N2[C@@H](CO)[C@H](c3ccc(C#Cc4cccc(F)c4)cc3)[C@@H]2C1,-9.2*
COCC#Cc1ccc([C@H]2[C@H]3CN(C(=O)NC4CCCC4)CCCCN3[C@H]2CO)cc1,-0.15
Cc1ccccc1-c1ccc([C@H]2[C@@H](CO)N3C(=O)CN(C(=O)c4ccc(F)cc4)C[C@@H]23)cc1,-0.95
N#C[C@@H]1[C@@H](c2ccccc2)[C@@H](CO)N1S(=O)(=O)Cc1ccccc1,0.68
Cc1ccc(-c2ccc([C@H]3[C@H]4CN(C(=O)c5ccncc5)CC(=O)N4[C@H]3CO)cc2)cc1,0.4
CN(C)C(=O)c1cccc(-c2ccc([C@@H]3[C@@H](CO)N4C(=O)CN(C(=O)Cc5ccccc5)C[C@H]34)cc2)c1,5.1
COc1ccc(C#Cc2ccc([C@H]3[C@@H](CO)N4C(=O)CN(C(=O)C5CCOCC5)C[C@@H]34)cc2)cc1,4.3
COc1ccc(NC(=O)N2CCCCN3[C@@H](CO)[C@@H](c4ccc(-c5ccccc5C)cc4)[C@@H]3C2)cc1,-4.5*
CO[C@@H]1CC[C@@H]2CCN(C)C(=O)CCCN(C)C(=O)c3cc(C#N)ccc3OC[C@H]1O2,0.87
CN(C)C(=O)c1ccc(-c2ccccc2[C@@H]2[C@@H](C#N)N(C(=O)C3CCC3)[C@H]2CO)cc1,3.3
CN1CCN(C(=O)C[C@@H]2CC[C@@H]3[C@H](COC[C@@H](O)CN3C(=O)c3ccccc3F)O2)CC1,-0.22
CCCNC(=O)N1CC2(CCN(S(=O)(=O)CC)CC2)c2c([nH]c3cc(OC)ccc23)[C@@H]1CO,-1.9
COc1ccc2c3c([nH]c2c1)[C@@H](CO)N(Cc1ccncc1)CC31CCN(CC2CCOCC2)CC1,0.53
COc1cccc(-c2ccccc2[C@H]2[C@@H](C#N)N(C(=O)Cc3ccccc3)[C@H]2CO)c1,0.95
CCN1CC(=O)N2[C@H](C1)[C@@H](c1ccc(-c3ccccc3F)cc1)[C@@H]2CO,-2.6
COc1ccc2c3c(n(C)c2c1)[C@H](CO)N(C(=O)c1ccc(F)cc1)CC31CN(CC2CCOCC2)C1,0.23
CC(=O)N(C)C[C@H]1[C@@H](c2ccc(C#CC(C)C)cc2)[C@@H](CO)N1C(=O)C1CCC1,1.6
C[C@@H](NC(=O)C[C@H]1C=C[C@@H](NS(=O)(=O)c2cccc(F)c2)[C@H](CO)O1)c1ccccc1,1.4
CC(C)[C@H]1CC=CC[C@@H](C)Oc2ccccc2C(=O)N(C)[C@H](Cc2ccccc2)C(=O)N1 (mixture of isomers),-1.4
C/C=C/c1ccc([C@@H]2[C@@H](CO)N(C(=O)C3CC3)[C@H]2CN(C)C(=O)CC)cc1,1.8
OC[C@H]1[C@H](c2ccc(C#Cc3ccccc3)cc2)[C@H]2CN(Cc3cncnc3)CCCCN21,-7.8*
O=C(Nc1cc(F)ccc1F)N1CC(=O)N2[C@@H](CO)[C@@H](c3ccc(-c4cccnc4)cc3)[C@@H]2C1,1.9
O=C(Cc1ccccc1)NC[C@H]1N[C@H](CO)[C@@H]1c1ccc(-c2ccccc2)cc1,-0.44
O=C(c1ccc(F)cc1)N1C[C@@H]2N[C@H](C1)C2c1ccc(-c2ccc(F)cc2)cc1 (stereo not given in full),3.9
SMILES,IDE exosite inh
CN1CCCCN2[C@H](C1)[C@H](c1ccc(-c3ccc(F)cc3)cc1)[C@@H]2CO,0.11
COCC(=O)Nc1ccc2c(c1)OC[C@H](C)N(C)C[C@@H](C)[C@H](OC)CN(C)C2=O,0.27
O=S(=O)(Cc1ccccc1)N1CCCCN2[C@H](CO)[C@@H](c3ccc(C#Cc4ccccc4)cc3)[C@H]2C1,5.1
O=C1N[C@H](c2ccccc2)COCc2cnnn2CC[C@@H]1Cc1ccc(C(F)(F)F)cc1,0.19
O=C(Nc1ccccc1F)N1CCCCN2[C@@H](CO)[C@H](c3ccc(C#Cc4cccnc4)cc3)[C@@H]2C1,-4.7*
Cc1noc(C)c1S(=O)(=O)N(C)C[C@H]1OCCCC[C@H](C)Oc2ccc(N(C)C)cc2C(=O)N([C@H](C)CO)C[C@@H]1C,0.32

# Screens: PubChem, Broad Institute
